# Results taken from PubChem BioAssay AID743096 (Vanderbilt Specialized Chemistry Center, 2013).
# A number with no mark means an inactive call.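 How the source made its calls: active means calcium signal above 60% of the top acetylcholine response at human muscarinic M5 receptors, as a positive modulator; inactive means the rest.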
# Biological target: Muscarinic acetylcholine receptor M2 (Homo sapiens) (UniProt P08172)
# Experiment: M2 receptor positive allosteric modulation, selectivity assay for M5 PAM discovery project, cell-based, human M2 (AID 743096)
# Details: CHO-K1 hM2/Gqi5, calcium flux, ACh EC20 potentiation; series mostly up to 30 µM; percent of max ACh response: at the top concentration
# Chain of Muscarinic acetylcholine receptor M2 (Homo sapiens) (P08172 whole entry, looked up): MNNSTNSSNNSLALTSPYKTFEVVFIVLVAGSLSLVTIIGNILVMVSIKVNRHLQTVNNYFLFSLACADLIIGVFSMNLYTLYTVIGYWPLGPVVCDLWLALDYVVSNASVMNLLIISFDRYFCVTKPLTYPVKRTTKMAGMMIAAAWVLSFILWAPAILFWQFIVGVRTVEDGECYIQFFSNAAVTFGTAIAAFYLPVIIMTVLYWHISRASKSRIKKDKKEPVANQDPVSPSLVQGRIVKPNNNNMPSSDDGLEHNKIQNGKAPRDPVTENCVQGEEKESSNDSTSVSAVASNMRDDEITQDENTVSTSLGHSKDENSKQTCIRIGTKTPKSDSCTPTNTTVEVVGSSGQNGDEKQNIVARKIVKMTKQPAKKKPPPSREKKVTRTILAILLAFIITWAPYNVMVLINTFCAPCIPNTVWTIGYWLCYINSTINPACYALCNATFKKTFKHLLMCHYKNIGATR
row,Compound,percent of max ACh response
1,CCN(Cc1ccccc1Cl)C(=O)C1CCN(S(=O)(=O)c2ccc3[nH]ncc3c2)CC1,9.88
2,CCN(Cc1ccccc1)C(=O)C1CCN(S(=O)(=O)c2ccc3c(c2)OCCO3)CC1,24
3,CCN(Cc1ccccc1)C(=O)C1CCN(S(=O)(=O)c2ccc(OC)cc2)CC1,18.5
4,CCN(C(=O)C1CCN(S(=O)(=O)c2ccc3[nH]ncc3c2)CC1)[C@H](C)c1ccccc1,22.4
5,CCN(Cc1ccccc1C(F)(F)F)C(=O)C1CCN(S(=O)(=O)c2ccc3[nH]ncc3c2)CC1,18.9
6,CCN(C(=O)C1CCN(S(=O)(=O)c2ccc(OC)cc2)CC1)[C@H](C)c1ccccc1,28.7
